Bioassay records: PubChem, several laboratories
The list is not random: actives were taken first. Their share in the collection is about 7.2%.
VLA-4 inh: inhibition in human VLA-4 binding assay, primary screen, VLA-4 allosteric modulator project, MLPCN library, flow cytometry, VLA-4 expressing cells; ligand binding flow cytometry; inhibition, % (about 7 µM as worked out from the volumes in the protocol); Integrin alpha-4 (Homo sapiens), P13612; 0.2% of 330,000 active; in the data active = inhibition above about 50%
ALR H2O2 inh: inhibitors of human ALR sulfhydryl oxidase, primary screen, biochemical, H2O2 detection, HRP-luminol luminescence, single point | purified ALR, DTT oxidation | inhibition, % (concentration not given with the values) | 3.8% of 290,000 active | AID 485317, 2010;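 active = mean replicate inhibition above about 79%, with every replicate also reaching it, limit read from the data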
Target sequence (P55789 whole entry, looked up): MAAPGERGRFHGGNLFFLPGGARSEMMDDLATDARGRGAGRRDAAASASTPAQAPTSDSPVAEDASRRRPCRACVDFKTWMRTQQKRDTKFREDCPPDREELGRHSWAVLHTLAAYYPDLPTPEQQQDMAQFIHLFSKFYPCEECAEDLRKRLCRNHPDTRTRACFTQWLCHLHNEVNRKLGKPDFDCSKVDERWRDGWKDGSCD
AHR activator: AHR activators, primary screen, cell-based, luminescence, luciferase reporter, human; 2.5% of 320,000 active; AHR-responsive luciferase reporter cells; Aryl hydrocarbon receptor (Homo sapiens), P35869; activation, % at 5 µM; in the data active = activation above about 47%;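 note: 0% = vehicle wells and 100% = reference agonist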
Efflux pump mplx: inhibitors of Candida efflux pumps in yeast, primary screen, S. cerevisiae, Nile Red, multiplex; S. cerevisiae Candida pump triplex; inhibition, % at 10 µM; 0.44% of 330,000 active;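 active = plate passing quality check with inhibition over a set limit, or well fluorescence over plate mean plus 4 SD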;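 note: Nile Red retained in pooled yeast measured as flow cytometry median fluorescence; 0% = buffer negative control and 100% = Enniatin B positive control; higher means more Nile Red kept so more efflux inhibition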
A1 inh: caspase 3/7 activation in MEF A1-2A-BIM cells, primary screen, A1 inhibitor project, cell-based, luminescence, HTS | AID 2462, 2010 | caspase activation, % (test concentration not listed) | Caspase-Glo 3/7 luminescence, 3 h; percent of clofoctol response, vehicle zero | 0.066% of 330,000 active;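 active = over half of replicate activation scores above 10%, or exactly half above 10 with the replicate mean above 10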
SUMO Mot1 rescue: yeast Mot1-301 growth rescue at high temperature, primary screen, SUMOylation pathway inhibitor project, S. cerevisiae, ATP luminescence, 38.5C; growth rescue, % at 18.8 µM; 1% of 320,000 active; AID 2716, 2010; S. cerevisiae Mot1-301 growth rescue; percent above DMSO median, 100 means doubled;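 active = every valid replicate shows activation above 250% relative to neutral control wells; inactive = the rest, any valid replicate at or below 250%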;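 note: OY570 slx delta 5 strain wells were the positive control but not used for scaling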
* marks the source's active call; other numbers are inactive results; i = inactive; u = inconclusive; x = no result shown.

SMILES	VLA-4 inh	ALR H2O2 inh	AHR activator	Efflux pump mplx	A1 inh	SUMO Mot1 rescue
CCOC(=O)c1[nH]c2cc(OC)c(OC)cc2c1NC(=O)CN(C)C1CCCCC1	13	97*	7	0	1	-1
CC1=C(C(=O)NC2CC(C)(C)Cc3c2cnn3-c2cccc(F)c2)OCCO1 (centres undefined)	-101	97*	2	0	0	-22
Cc1nc(NCc2ccco2)c2c(C)c(C)sc2n1	0	97*	-10	0	2	-5
O=C(CN1CCCC1)N/N=C/c1c(O)ccc2ccccc12	-7	47	19	0	0	8
O=C(Nn1c(COc2ccccc2)nc2ccccc2c1=O)C(Cl)(Cl)Cl	2	97*	x	0	0	-20
COc1ccc(N2CC(C(=O)Nc3c(C(N)=O)oc4ccccc34)CC2=O)cc1 (centres undefined)	5	x	1	0	0	x
Cc1nc(/C=C\C(=O)O)c2cc(C)oc2n1	-1	-2	1	0	0	4
CCN(CC(=O)NCc1ccc(F)cc1)C(=O)c1ccc(COc2ccccc2)cc1	19	2	10	0	-5	81
CCN(CC(=O)Nc1ccc(NC(C)=O)cc1)C(=O)COc1ccccc1Cc1ccccc1	3	-10	x	-1	u	-25
COc1ccccc1CNC(=O)[C@H](C)NC(=O)C1CCN(C(=O)[C@@H](N)CCSC)CC1	-9	-25	-1	0	-1	-6
CN(C)c1cccc(C(=O)NNC(=S)NC2CCCC2)c1	-2	99*	7	0	0	-6
CCN1C(=S)SC(=O)C1=C1C=C(C)OC(C)=C1	-4	-5	-1	0	-2	11
COc1ccc(C(=O)c2c3ccc(C(F)(F)F)cc3[n+]([O-])n2CCCC(N)=O)cc1	-8	14	19	0	0	369
O=C1c2ccccc2NC(c2ccc(O)cc2)N1/N=C/c1ccc(O)cc1 (centres undefined)	3	99*	34	0	1	-8
Cc1ncoc1C(=O)N1CCc2c([nH]c3ccccc23)C1c1ccccc1F (centres undefined)	14	0	11	0	0	-10
Cc1nnc(N/N=C/c2ccccc2O)n1N	-3	8	48*	0	1	-2
COc1ccc(OC)c(NC(=O)c2sc3ncnc(N4CCN(c5ccccn5)CC4)c3c2C)c1	2	-11	-4	0	1	328
O=C(/C=C/c1ccc(O)c(O)c1)OCCc1ccccc1	-1	98*	11	0	0	14
CN(C)/C(Cn1cncn1)=C1/N=C(c2ccccc2)OC1=O	9	0	27	0	1	7
CC(=O)Oc1ccc(-c2nc(-c3cccnc3)no2)cc1	1	14	0	0	-10	x
Cc1cccc(-c2c3c(=O)n(C)c(=O)n(C)c3cn2C(C)C)c1	13	3	-5	0	0	-3
C#Cc1ccc([C@H]2C=C(C(=O)Nc3ccccc3)O[C@@H](OCc3ccc(CO)cc3)C2)cc1	5	x	8	0	0	-22
Cc1ccc(NNS(=O)(=O)c2ccc(C)cc2)cc1	2	98*	32	0	0	236
CN(CC(=O)Nc1ccc(N2CCOCC2)cc1)C(=O)CSc1ccc(Br)cc1	-1	71	3	0	1	6
CCOc1ccc(CNc2ccc3c(c2)ncn3C(C)(C)C)cc1	2	68	8	0	2	12
SMILES	VLA-4 inh	ALR H2O2 inh	AHR activator	Efflux pump mplx	A1 inh	SUMO Mot1 rescue
CCCNC(=O)c1ccccc1NC(=O)c1ccc(CSc2ccccc2)cc1	0	-3	3	0	0	358*
O=C(Cc1csc(-c2cccc(Cl)c2)n1)Nc1cccc(S(=O)(=O)NC2=NCCC2)c1	-3	22	-6	0	1	0
CC1CCCCC1NC(=O)C1CCC(CNS(=O)(=O)c2ccc(F)cc2)CC1 (centres undefined)	4	x	0	0	0	295*
Cc1sc2cc(-c3cccc([N+](=O)[O-])c3)c(-c3cccc([N+](=O)[O-])c3)c[n+]2c1C	12	-3	-1	0	0	-17
O=C(CSc1nnc(CNC(=O)c2c(F)cccc2F)o1)Nc1ccc2c(c1)OCCO2	-2	98*	10	5	0	-5
COc1cc(OC)c2c(O)c3c(c(-c4c5c(c(O)c6c(OC)cc(OC)cc46)CO[C@@H](C)[C@H]5O)c2c1)[C@H](O)[C@H](C)OC3	2	37	6	0	-1	7
CSCCC(NC(=O)c1ccccc1Cl)C(=O)NNC(=O)c1ccccc1O (centres undefined)	-11	-1	58*	0	0	-11
COc1cc(SC)ccc1C(=O)N1CCN(c2ccccc2)CC1	-12	51	5	0	0	5
CCN(CC)c1ccc2c(C)c(Cl)c(=O)oc2c1	-4	62	40	0	0	873
COc1cc2c(=O)n(CCC(=O)NCC3CCCO3)c(=O)n(CC(=O)Nc3ccc(F)cc3)c2cc1OC (centres undefined)	26	0	0	0	0	284*
O=C(Nc1ccccc1N1CCCC1)c1ccc(Br)o1	11	98*	3	0	-1	-6
Cc1cc(C)c2c(N)c(C(=O)c3cccc(Cl)c3)sc2n1	7	x	48*	0	0	x
O=C(CCc1ccc(O)cc1)N/N=C/c1coc2ccccc2c1=O	30	79*	1	0	1	34
Cc1[nH]n(-c2ccccc2)c(=O)c1/C=N/N(C)c1ccccc1	6	82*	24	0	0	-5
CC(Oc1ccc2c3c(c(=O)oc2c1)CCCC3)C(=O)NCc1cccnc1 (centres undefined)	2	-7	-4	0	1	-15
CC1CCN(CC(=O)NC2CCCCC2)CC1	5	-10	0	0	0	-7
CCCC(C)C(=O)OCC(=O)NCc1ccc(OC)c(OC)c1 (centres undefined)	7	-33	0	0	1	0
O=C(CCC(=O)OCC(F)(F)C(F)F)Nc1ccc(Cl)cc1	-22	2	2	0	0	-5
C=CCn1c(SCc2ccccc2Cl)nnc1-c1sc2nc(C)cc(C)c2c1N	5	1	79*	0	-3	106
CN(C)CCn1nnc2c(=O)oc3ccccc3c21	6	0	-2	0	0	-1
